# From PubChem
# Only some compounds are listed: those with a hit (about 4% of all), similar ones and a draw of the others.
# MITF TRPM1 inh – MITF TRPM1 promoter inhibition in SK-MEL-5 cells; AID 488899; actives 0.83% (n = 330,000); SK-MEL-5 TRPM1 promoter luciferase, 24 h; inhibition, % at 12.5 µM;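 active means mean inhibition across replicates of 60% or more, whatever share of single replicates reaches that level; inconclusive means some that reach 60%, reason not given; inactive means mean inhibition across replicates below 60%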
# Statin myotox sup – suppression of simvastatin myotoxicity; rescue of ATP level, % at 7.49 µM; C2C12 myotubes + simvastatin, ATP luminescence, 48 h; scaled: DMSO 0, geranylgeraniol control 100; actives 0.78% (n = 330,000); AID 602340;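 active means mean ATP rescue above about 67%, or every replicate alone reaching that limit, limit read from the data, passing the limit was not always enough; inconclusive means no clear call, values can overlap the other calls; inactive means mean under the limit and some replicate under it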;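 further: myotubes were challenged with 10 µM simvastatin during compound exposure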
# MITF TRPM1 HTS – MITF TRPM1 promoter activation in melanoma cells. SK-MEL-5 TRPM1-promoter luciferase, 24 h; % of positive control, neutral wells = 0. activation, % at 12.5 µM. actives 0.75% (n = 300,000);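 active means mean activation of at least 80% with every replicate also reaching 80%; inconclusive means mean reaches 80% but some replicate falls short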;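 further: 0% = neutral control wells and 100% = parthenolide positive control wells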
# EBV LMP1 NFkB – inhibitors of Epstein-Barr LMP1-induced NF-kappaB reporter; LMP1-induced NF-kappaB luciferase reporter cells, luminescence; inhibition, % at 12.5 µM; actives 0.69% (n = 350,000); in the data active means inhibition above about 41%; inconclusive means no clear call, values can overlap the other calls;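 further: 0% = neutral control wells and 100% = reference inhibitor control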
# esBAF inh – inhibitors of esBAF chromatin remodeling in mouse ES cells; Bmi1-luciferase knock-in reporter, 24 h; 100% = twice the neutral-well signal; reporter increase, % at 12.5 µM; actives 2% (n = 350,000); AID 602393; in the data active means activation above about 40%; inconclusive means no clear call, values can overlap the other calls;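 further: 0% = median of the plate's neutral control wells and 100% = double that signal; a rise in the Bmi1 reporter signal indicates esBAF inhibition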
# Wnt bcat act – activators of Wnt/beta-catenin signaling; Wnt/beta-catenin reporter cell assay, activator, plate reader; activation, % at 9.35 µM; actives 1.2% (n = 300,000); in the data active means activation above about 30%, passing the limit was not always enough; inconclusive means no clear call, values can overlap the other calls;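 further: 0% = neutral control wells and 100% = positive control wells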
# An asterisk follows results filed as active; ? = inconclusive; nt = no result shown.
SMILES,MITF TRPM1 inh,Statin myotox sup,MITF TRPM1 HTS,EBV LMP1 NFkB,esBAF inh,Wnt bcat act
CC(C)NC(=O)N(C)C[C@H]1OCc2ccccc2-c2ccccc2C(=O)N([C@H](C)CO)C[C@H]1C,nt,-9.4,nt,nt,-4.9,nt
COc1ncnc2c1oc1ccccc12,-17.3,11.3,22.7,4.7,60.0*,16.2
COc1ccc(NC(=O)Nc2ccc(F)cc2F)cc1,-85.7,10.9,92.3*,-11.3,?,nt
CCCCCCCNC(=O)C1(CC2CC(c3ccc(Cl)cc3)=NO2)CCN(C(=O)C2CCCC2)CC1 (stereo not drawn),-0.7,9.2,4.9,10.6,-6.5,-3.2
CCc1ccccc1NC(=O)CCCN1C(=O)c2cccnc2C1=O,9.6,5.9,-5.5,1.2,-5.3,1.0
Cc1ccc(-c2csc(NC(=O)c3c(C)noc3C)n2)cc1,-39.0,-9.2,45.9,6.4,33.9,23.7
COc1ccccc1C(=O)Nc1cccc2cccnc12,-12.6,-26.1,19.2,-27.0,64.1*,-0.7
Cc1ccc(-n2ncc3c(=O)n(CC(=O)NC4CCCC4)cnc32)cc1C,12.6,0.6,-15.6,1.5,2.5,nt
COc1ccc(NC(=O)c2ccccc2[N+](=O)[O-])cc1,-27.8,nt,26.4,1.5,nt,nt
CN(C)c1ccc(/C=C(/C#N)C(=O)NCc2ccccc2)o1,-60.2,-2.4,60.6,-12.8,48.3*,12.8
CC(=O)c1cccc(NC(=O)CSc2nc3ccccc3c(=O)n2CCCN2CCOCC2)c1,1.0,5.9,-2.7,0.1,0.8,-0.2
OC(CSc1ccccc1Cl)CN1CCN(c2ccccc2F)CC1 (stereo not drawn),-7.3,3.7,3.5,0.5,0.3,nt
Cc1cccc(NC(=O)C(=O)NCC2CCCN2S(=O)(=O)c2cccs2)c1 (stereo not drawn),nt,4.3,nt,2.2,42.4*,3.4
COc1ccc(C(=O)C(CN2CCOCC2)c2ccccc2)cc1F (stereo not drawn),54.1,15.4,-53.8,74.2*,-9.1,nt
O=C(c1cc(-c2ccc(O)cc2)on1)N1CCCC1,-30.5,47.7,36.1,-6.6,-22.6,-2.3
CCn1c(SCC(=O)Nc2cc(OC)ccc2OC)nc2c(c1=O)SCC2,8.2,-2.9,-1.4,-3.4,2.4,3.6
Cc1[nH]n(-c2ccccc2)c(=O)c1/C=N/Nc1nncc(-c2ccccc2)n1,50.0,-19.3,-45.8,68.9*,-29.3,1.5
CCOC(=O)Nc1ccc2c(COC(=O)CN(C)S(=O)(=O)c3ccc(C)cc3)cc(=O)oc2c1,-38.5,-15.9,24.8,-7.5,1.7,13.3
C[C@@H]1CN([C@@H](C)CO)C(=O)c2cc(NC(=O)CCCCCC(=O)Nc3ccccc3N)ccc2O[C@@H]1CN(C)C(=O)Nc1ccc(C(F)(F)F)cc1,nt,68.2*,nt,nt,6.8,nt
COc1ccc(C(=O)Nc2ccc3c(c2)OCCO3)cc1,13.8,2.7,-11.6,25.1,-26.9,nt
Cc1ccc(NC(=S)Nc2cccc3cnccc23)cc1C,-9.6,-16.4,10.6,-14.6,45.5*,-0.9
O=S(=O)(c1ccc(Cl)nc1)N1CCc2ccccc21,-4.6,nt,7.9,6.8,nt,17.5
COc1ccc(OC)c(NC2c3ncccc3C(=O)N2Cc2ccco2)c1 (stereo not drawn),-1.6,11.5,0.3,-2.5,2.4,-1.5
C[C@@H]1CN([C@H](C)CO)C(=O)c2cc(NC(=O)CCC(F)(F)F)ccc2O[C@@H](C)CCCCO[C@H]1CN(C)C(=O)Nc1ccccc1,nt,nt,nt,nt,1.4,nt
CCOC(=O)N1CCN(C(=O)C(C)N(c2ccccc2)S(C)(=O)=O)CC1 (stereo not drawn),3.7,nt,-6.8,-2.3,nt,-0.5
SMILES,MITF TRPM1 inh,Statin myotox sup,MITF TRPM1 HTS,EBV LMP1 NFkB,esBAF inh,Wnt bcat act
CCn1c(=O)c2sccc2n(Cc2ccc(C)cc2)c1=O,-16.9,6.9,nt,-5.5,2.3,0.0
COc1ccccc1CN1CC(C(=O)NCc2cc(F)cc(C(F)(F)F)c2)CCC1=O (stereo not drawn),-8.2,2.1,8.3,-2.1,15.1,0.9
C/C(=N\NS(=O)(=O)c1ccc([N+](=O)[O-])cc1)c1cccs1,-11.5,nt,9.1,57.8*,nt,-7.9
CC(=O)NC1=C(N(C)C2CCS(=O)(=O)C2)C(=O)c2ccccc2C1=O (stereo not drawn),63.8*,-10.2,-63.5,11.7,1.1,-12.5
CCCCN(CCNP(=O)(OCC)OCC)CP(=O)(OCC)OCC,6.6,72.4*,-2.1,-2.6,-3.3,nt
O=C(Nc1ccccc1F)N1CCCCN2[C@H](CO)[C@@H](c3ccc(C4=CCCC4)cc3)[C@H]2C1,nt,-6.9,nt,nt,0.6,nt
COc1ccc(NC(=O)c2sccc2C)c([N+](=O)[O-])c1,-53.9,-13.7,51.4,-19.5,54.6*,-2.1
CCCCn1c(N)c(N(CCC(C)C)C(=O)COC(=O)c2cccnc2Cl)c(=O)[nH]c1=O,3.4,1.0,-3.6,-7.3,4.2,-2.3
CN(C)c1nc(-c2ccccn2)nnc1-c1ccccc1,78.3*,nt,-77.0,-17.9,nt,-5.7
Nc1ccc(N=Nc2ccc(O)cc2)c(N)n1,-74.3,nt,72.1,-17.7,nt,2.9
OCc1cc(C(O)CNCCCCCCOCCCCc2ccccc2)ccc1O (stereo not drawn),1.7,5.6,-0.2,55.2*,-9.8,-3.2
Cc1oc(-c2ccccc2)cc1C(=O)Nc1cccc(C(=O)O)c1,-1.7,-0.1,2.2,-9.1,15.6,nt
O=S(=O)(c1ccc(S(=O)(=O)N2CCCC2)cc1)N1CCCCCC1,10.4,-15.9,-10.5,-8.6,0.0,-2.6
O=C(NC1CCCCC1)C(Cc1ccccc1)N1C(=O)C2C3CCC(C3)C2C1=O (stereo not drawn),-1.5,-8.8,7.4,-1.3,-7.3,nt
COc1ccc(NC2=NCC(Cc3ccc(Br)cc3)S2)cc1 (stereo not drawn),58.7,nt,-57.0,65.7*,nt,-4.4
CC(=O)c1cccc(NC(=O)c2sc3nc4n(c(=O)c3c2C)CCCCC4)c1,-23.6,-22.5,22.5,0.8,16.5,0.5
CO[C@H]1CN(C)C(=O)c2ccc(NC(=O)c3ccc4c(c3)OCO4)cc2OC[C@H](C)NC[C@@H]1C,nt,3.3,nt,nt,-1.7,nt
CC(C)(C)c1ccc(C(=O)N2CCC(=O)N(C(CO)Cc3ccccc3)CC2)cc1 (stereo not drawn),-2.1,9.8,2.8,78.4*,14.7,-2.4
O=[N+]([O-])c1cccnc1Oc1ccc(C2SCCS2)cc1,-99.7,nt,103.3*,-22.7,nt,50.9*
C/C(=C\c1ccc(C(=O)O)cc1)c1ccc2c(c1)C(C)(C)CCC2(C)C,-1.8,-75.9,8.3,3.6,45.6*,-8.7
Cc1c(C(=O)OCC(=O)NCC2CCCO2)cccc1[N+](=O)[O-] (stereo not drawn),11.0,-6.9,-10.7,8.1,9.8,36.9*
COc1ccc(C(=O)COC(=O)c2sccc2C)cc1OC,-111.4,2.0,103.3*,-10.8,90.7*,45.3*
COCCn1c(N)c(N(Cc2ccccc2)C(=O)CN2C(=O)NC(C)(c3ccccc3)C2=O)c(=O)[nH]c1=O (stereo not drawn),7.6,1.8,-6.5,-1.8,5.6,-0.1
O=C(O)c1ccc2c(c1Nc1ccccc1)C(=O)c1ccccc1C2=O,11.7,5.5,-11.5,42.5*,-7.4,3.0
Cc1c(O)nc2sc3ccccc3n2c1=O,nt,nt,nt,nt,nt,3.8
COc1ccc(N=Cc2nc(-c3ccco3)oc2O)cc1,-95.5,5.9,98.7*,-7.1,63.1*,nt
N=c1oc2ccc(Cl)cc2cc1C(=O)Nc1ccc(F)cc1,-29.0,9.9,35.6,-36.3,6.9,36.4*
